# Only some compounds are listed: those with a hit (about 6.5% of all), similar ones and a draw of the others.
# Vaccinia mCherry = qHTS for Stage-Specific Inhibitors of Vaccinia Orthopoxvirus: mCherry Reporter Primary qHTS. 0.63% of 310,000 active. AID 720579, 2013. Vaccinia virus mCherry reporter infection, fluorescence. Potency, µM (series often up to 36.5 µM), for the others: at the top dose activity change, negative = inhibition, actives largely listed as inhibitors; calls by dose curve; tested in A549 cells; note: potency is the fitted concentration of half-maximal effect; nearly all actives have a fitted effect of over 35% in size
# HCMV inh = qHTS Assay for inhibitors of the human cytomegalovirus (HCMV) | HFF cells, HCMV-luciferase reporter, 72 h; hits give low values | activity change, negative = inhibition, % at 57.5 µM | 4.5% of 410,000 active | AID 1259415, 2018; in the data active = activity change below about -60%; inconclusive = no clear call, values can overlap the other calls; inactive = above about -39%
#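 Cell-based, HFFs, 1000 cells/well, 16 h 37C; cpds in DMSO + HCMV-luc, MOI 1 PFU/cell; 72 h 37C; OneGlo luminescence after 5 min RT; norm. to buffer vs Salinomycin 10uM.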
# VACV Venus inh = qHTS for Stage-Specific Inhibitors of Vaccinia Orthopoxvirus: Venus Reporter Primary qHTS. Vaccinia virus Venus reporter expression, fluorescence. Potency, µM (top dose mostly 36.5 µM), for inactives: at the top dose activity change, negative = inhibition, most hits filed as inhibitors. 0.46% of 330,000 active; calls by dose curve; tested in A549 cells; note: potency is the fitted concentration of half-maximal effect; nearly all actives have a fitted effect of over 30% in size
# Marburg entry inh = qHTS for inhibitors of binding or entry into cells for Marburg Virus. Marburg virus pseudotyped entry inhibition, cell reporter. Potency, µM (doses to about 37.8 µM), inactives show at the highest dose activity change, negative = inhibition, most hits filed as inhibitors. 1.8% of 300,000 active; calls by dose curve; tested in HEK293 cells; note: potency is the fitted concentration of half-maximal effect
# FMDV inh = High Throughput Screening for Foot and Mouth Disease Virus Antivirals; Potency, µM (top dose mostly 57.9 µM), without a hit: at the top dose activity change, negative = inhibition, actives largely listed as inhibitors; FMDV antiviral cell-based qHTS; AID 1159524, 2015; 1.2% of 410,000 active; calls by dose curve; tested in HEK293T cells; note: read-out not given here; potency is the fitted concentration of half-maximal effect; nearly all actives have a fitted effect of over 45% in size
# LASV entry inh = qHTS for Inhibitors of binding or entry into cells for Lassa Virus; Potency, µM (doses to about 37.9 µM), without a hit: at the top dose activity change, negative = inhibition, most hits filed as inhibitors; AID 540256, 2011; 1.2% of 300,000 active; Lassa virus pseudotype entry inhibition, cell reporter; calls by dose curve; tested in HEK293 cells; note: potency is the fitted concentration of half-maximal effect; nearly all actives have a fitted effect of over 50% in size
# * hit, by the source's call; i = inactive; ? = inconclusive; / = no result given; ! = not confirmed by another sample; [ ] = another dose, or the depositor's remark. % is set by controls: 0 for no effect and ±100 for the full control effect.
SMILES,Vaccinia mCherry,HCMV inh,VACV Venus inh,Marburg entry inh,FMDV inh,LASV entry inh
COC(=O)c1cc(=O)n(-c2ccccc2)c(=Nc2ccccc2)s1,?,-35,5µM*,1%,13µM*,-1%
O=C(CN1C(=O)c2ccccc2S1(=O)=O)NCc1c(F)cccc1F,i,-31,-6%,3%[46.1 µM],55%,0%
O=C(NNS(=O)(=O)c1ccc2ccccc2c1)C1CCN(Cc2ccccc2)CC1,-14%,-107*,-14%,?,-17%,10%
CCc1cccc(NC(=O)COC(=O)c2ccccc2OCc2ccccc2Br)c1,?,/,13µM*,/,/,/
Cc1ccc(NC(=O)c2nnn(CC(=O)Nc3ccc(C)c(Cl)c3)c2N)c(C)c1,i,-1,-10%,/,21%,14%[46.1 µM]
NS(=O)(=O)c1ccc(CCNc2ccn3nc(-c4cccc(C(F)(F)F)c4)cc3n2)cc1,8.9µM*,-28,?,/,?,/
CCCN(CCC)c1ccc(/C=C/c2sc3ccccc3[n+]2CCCCI)cc1,i,/,i,/,/,/
COc1cccc(CNC(=O)C2CCN(c3nnc(-n4c(C)ccc4C)s3)CC2)c1,-6%,-27,-6%,-20%[46.1 µM],-21%,-8%[46.1 µM]
C[C@@H]1C[C@](C)(C(=O)c2ccco2)C=C1c1ccco1,/,/,/,6%[14.2 µM],/,/
CC1CC(C)(C)NC(=S)N1CCC(=O)Nc1ccc2c(c1)OCCO2 (stereo not given),?,53,?,11µM*,?,3.5µM*
CC[C@]12c3[nH]c4ccc(Cl)cc4c3CCN1C(=O)[C@@H](CC(=O)NCc1cccc(C(F)(F)F)c1)C[C@@H]2C(=O)N1CCN(C(=O)c2ccco2)CC1,-16%,-100*,-17%,3%,?,/
CCC1(C2CCN(Cc3cccc4ccccc34)CC2)NC(=O)N(Cc2ccc3c(c2)OCO3)C1=O (stereo not given),-13%,/,-28%,/,-2%,/
N#Cc1ccc(C(=O)NCC(c2ccco2)N2CCCCC2)cc1 (stereo not given),/,-29,17%,-3%,-15%,2%
COc1ccc(CC(=O)Nc2cccc(S(=O)(=O)N3CCCC3)c2)cc1OC,/,-85*,/,/,-27%,/
Cc1c(C(=O)Nc2cccc([N+](=O)[O-])c2)csc1-c1ccccc1,i,-75*,-10%,?,-1%,?
Cc1ccccc1Nc1c(-c2ccsc2)nc2c(C)cccn12,-2%,-84*,-12%,6%[46.1 µM],?,4%[46.1 µM]
COc1coc(C(O)CN)cc1=O (stereo not given),-20%,-32,-1%,-1%[46.1 µM],18%,0%
Cc1cc(C(C)(C)C)cc(C)c1CCNC(=O)c1ccc[n+]([O-])c1,10µM*,?,25%,0.63µM*,-11%,3.2µM*
O=C(NC(=S)Nc1ccc(Cc2ccncc2)cc1)c1ccccc1Cl,1%,-36,-1%,?,-11%,1%
COc1ccc2c(c1)[nH]c1c(N3CCN(Cc4ccc5c(c4)OCO5)CC3)ncnc12,?,-39,?,?,6.3µM*,?
O=C(C=Cc1ccccc1)c1cccs1,-11%,-38,-5%,?,?,19%
CC1COC2=C1C(=O)C(=O)c1c2ccc2c1CCCC2(C)C (stereo not given),-5%,/,9%,/,-9%,/
Cc1ccccc1CN1CC2=C(CCN(Cc3ccccc3)C2=O)N2CCN=C12,-25%,-99*,-8%,/,-20%,/
Cc1cc(N2CCN(C)CC2)nc2ccc(NC(=O)Nc3ccc(F)cc3)cc12,-21%,-6,-25%,/,18%,?
Cc1cc2c(cc1S(=O)(=O)N(CCN(C)C)Cc1ccco1)OCC(=O)N2,-2%,0,-3%,/,7%,-10%[46.1 µM]
SMILES,Vaccinia mCherry,HCMV inh,VACV Venus inh,Marburg entry inh,FMDV inh,LASV entry inh
CCCC1=Nc2cc(C(=O)NCCc3ccc(OC)cc3OC)ccc2Sc2ccccc21,?,?,?,?,-12%,?
CCOc1ccc(C2=C(C(=O)CC)Sc3nncn3N2C(=O)CC)cc1,?,-101*,?,/,?,?
CC[N+]1(CC(=O)c2ccc(Br)cc2)CCCCC1,-20%,/,-16%,/,/,/
CCOC(=O)C1CCCN(Cc2ccc(OCC)cc2)C1 (stereo not given),i,8,0%,-28%,/,8%
CC1=C(C(=O)OCc2ccccc2)C(c2ccccc2OS(=O)(=O)c2ccc([N+](=O)[O-])cc2)NC(=O)N1CCCC(=O)O (stereo not given),?,14,?,/,-18%,/
CCc1nc2ccccc2c(C(=O)OCC(=O)Nc2cccc(S(=O)(=O)N3CCOCC3)c2)c1C,/,-32,/,4.6µM*,20µM*,?
COc1ccc(-c2csc(C(C)(O)c3cccnc3)n2)cn1 (stereo not given),-5%,-12,1%,/,-15%,/
COc1ccc(Nc2ccnc3ccccc23)cc1,/,?,-20%,?,-27%,-4%
CCOC(=O)N1CCN(Cc2nc3cc(NC(=O)c4ccc([N+](=O)[O-])cc4)ccc3n2C(C)C)CC1,?,-83*,?,?,0%,1%[46.1 µM]
CCc1ccc(-n2cnc3cc(C(=O)NCc4ccc(C)cc4)ccc32)cc1,-10%,-13,-9%,/,2%,?
C#CCN(C[C@@H]1[C@@H](OC(=O)NCc2ccc(OC)c(OC)c2)[C@@H](OC(=O)NCc2ccc(OC)c(OC)c2)Cn2c(=O)ccc(=O)n21)S(=O)(=O)c1ccc(C)cc1,?,-107*,?,/,?,/
NC(=O)c1csc(C2OC(CO)C(O)C2O)n1 (stereo not given),-5%,-21,-6%,/,-23%,/
CC(=O)Nc1ccc(Oc2cc(C#N)c(C#N)cc2N2CCCCCC2)cc1,?,?,?,?,18µM*,?
CSc1nc2sc3c(c2c(=O)n1-c1ccccc1C)CCCC3,-21%,7,-6%,/,0%,-28%[46.1 µM]
C=CCCC(=O)N1C[C@H]2CON(C)[C@H]2C[C@H]1c1ccc(Br)cc1,-5%,-101*,-4%,/,-17%,/
Cc1ccc(C(=O)NCC(c2ccc(Cl)cc2)N2CCCCC2)cc1 (stereo not given),-8%,-5,-7%,?,-20%,-1%[46.1 µM]
Cc1cc(C)c(Cn2c3ccccc3c3cnn(CC(=O)NCc4ccccn4)c(=O)c32)c(C)c1,-24%,-62*!,-2%,?,?,?
C[N+]1(CC(=O)NNc2c3ccccc3nc3ccccc23)CCOCC1,/,-96*,/,/,/,/
CNC(=O)[C@H]1O[C@@H](n2cnc3c(NCc4cccc(I)c4)nc(Cl)nc32)[C@H](O)[C@@H]1O,-27%,44,-8%,/,-20%,/

# Screens as filed in PubChem BioAssay.
